The values that follow come from PubChem BioAssay.

Calls of active or inactive are those of the source. Unless noted, no rule for the calls is given here.

Test [1] can be described thus: compound effects on lung adenocarcinoma cell viability – A549, calcein-AM fluorescence, 48 h, basal, profiling panel (AID 1162). Also: test concentration not given here. To be noted: higher = more signal.
Test [2] in a line: compound effects on differentiated 3T3-L1 adipocyte viability – cell-based, 3T3-L1 adipocytes, calcein-AM fluorescence, 48 h, basal, profiling panel (AID 1163). Also: test concentration not given here. To be noted: 3T3-L1 adipocytes viability, higher = more signal.
The nature of test [3]: compound effects on hepatocellular carcinoma cell viability – HepG2, calcein-AM fluorescence, 48 h, basal, profiling panel (AID 1164). Also: test concentration not given here. To be noted: higher = more signal.
The nature of test [4]: compound effects on multiple myeloma cell viability – MM1S, calcein-AM fluorescence, 48 h, basal, profiling panel (AID 1165).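 Also: viability of MM1S multiple myeloma cells under basal unstimulated conditions; test concentration not given here.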 To be noted: higher = more signal.
Test [5] in a line: calcein-AM signal in unstimulated myeloma cells – cell-based, calcein-AM fluorescence, 48 h, PK04 Diversity Set, profiling panel (AID 1166).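 Also: cells grown under basal conditions without added stimulus; test concentration not given here.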 To be noted: RPMI8226 myeloma viability, higher = more signal.
Test [6] can be described thus: JC-1 mitochondrial signal, unstimulated HepG2 cells – cell-based, JC-1 fluorescence, 24 h, 100 nL compound, profiling panel (AID 1167). Also: test concentration not given here. The following applies: HepG2 mitochondrial potential, higher = more signal.
Test [7] in a line: JC-1 mitochondrial signal, unstimulated adipocytes – cell-based, JC-1 fluorescence, 3T3-L1 adipocytes, 24 h, 100 nL compound, profiling panel (AID 1168). Also: test concentration not given here. The following applies: JC-1 mitochondrial fluorescence, higher = more signal, called active from +8 up or from −8 down.
Test [8] can be described thus: JC-1 mitochondrial signal, unstimulated myeloma cells – cell-based, JC-1 fluorescence, RPMI8226, 24 h, 100 nL compound, profiling panel (AID 1169). Also: test concentration not given here. To be noted: JC-1 mitochondrial potential fluorescence, higher = more signal.
Test [9] can be described thus: JC-1 mitochondrial signal, unstimulated MM1S myeloma – cell-based, JC-1 fluorescence, 24 h, 100 nL compound, profiling panel (AID 1170). Also: test concentration not given here. To be noted: MM1S mitochondrial potential, higher = more signal.
Test [10] can be described thus: resazurin metabolic signal in A549 cells – cell-based, resazurin fluorescence, 24 h, PK04 Diversity Set, profiling panel (AID 1171). Also: test concentration not given here. The following applies: A549 viability, higher = more signal, called active from +8 up or from −8 down. A general note: The colour change of resazurin is a common sign of viable cells or microbes.
The nature of test [11]: resazurin metabolic signal in HepG2 cells – cell-based, resazurin fluorescence, 24 h, PK04 Diversity Set, profiling panel (AID 1172). Also: test concentration not given here. The following applies: HepG2 viability, higher = more signal.
The nature of test [12]: budding yeast growth changes without added modifier – OD600, strain BY4716, 24 h, basal condition, primary screen (AID 1173). The following applies: S. cerevisiae BY4716 growth, OD600, 24 h; higher = more signal, called active from +8 up or from −8 down.
A short description of test [13]: viability profiling in MM1S myeloma cells – cell-based, resazurin fluorescence, basal, 24 h, PK04 Diversity Set, profiling panel (AID 1174). Also: test concentration not given here. The following applies: higher = more signal, called active from +8 up or from −8 down.
In test [14] the target is Dihydroorotate dehydrogenase (quinone), mitochondrial (Plasmodium falciparum (isolate 3D7)) (UniProt Q08210). The experiment in a line: inhibition of P. falciparum DHODH – biochemical, C-terminal His tag, absorbance 600 nm, primary screen (AID 1175).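 Also: recombinant parasite enzyme with a five histidine tag at its C terminus; test concentration not given here.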 To be noted: PfDHODH enzyme, DCIP absorbance 600 nm; higher = more signal, called active from +8 up or from −8 down.
A short description of test [15]: inhibition of PAO1 biofilm formation – strain PAO1, LB-PBS medium, absorbance 600 nm, primary screen (AID 1176). Also: test concentration not given here. To be noted: P. aeruginosa PAO1 growth/biofilm, A600, 12 h; higher = more signal.
Test [16] can be described thus: growth modulation of vineyard yeast isolate – strain RM11-1a, OD600, basal, 24 h, primary screen (AID 1177).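 Also: cultures grown under basal conditions with no added stressor; test concentration not given here.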 To be noted: S. cerevisiae RM11-1a growth, OD600, 24 h; higher = more signal, called active from +8 up or from −8 down.
Test [17] is described as follows: growth of efflux-deficient E. coli DRC39 – strain DRC39, OD650, 24 h, E. coli filamentation inducers, primary screen (AID 1178).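 Also: growth measured as culture turbidity by optical density at 650 nm; test concentration not given here.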 To be noted: E. coli DRC39 acrAB, higher = more signal, called active from +8 up or from −8 down.
Test [18] is described as follows: growth of efflux-deficient E. coli DRC39 – strain DRC39, OD650, 48 h, E. coli filamentation inducers, primary screen (AID 1179).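 Also: screen aims at cell division blockers that make cells filament.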 The following applies: E. coli DRC39 delta-acrAB growth, higher = more signal, called active from +8 up or from −8 down.
A short description of test [19]: viability profiling in RPMI8226 myeloma cells – cell-based, resazurin fluorescence, basal, 24 h, PK04 Diversity Set, profiling panel (AID 1180).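 Also: RPMI8826 multiple myeloma cell line at 5000 cells per well; test concentration not given here.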 The following applies: higher = more signal.
For test [20], the target named is E3 ubiquitin-protein ligase XIAP (Homo sapiens) (UniProt P98170). The experiment in a line: small molecules binding XIAP protein – biophysical, small-molecule microarray, fluorescence 635 nm, primary screen (AID 1181).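 Also: score merges 667 nm emission and signal to noise over triplicate slides.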 To be noted: higher = more signal.
Sequence of E3 ubiquitin-protein ligase XIAP (Homo sapiens) (P98170 whole entry, looked up): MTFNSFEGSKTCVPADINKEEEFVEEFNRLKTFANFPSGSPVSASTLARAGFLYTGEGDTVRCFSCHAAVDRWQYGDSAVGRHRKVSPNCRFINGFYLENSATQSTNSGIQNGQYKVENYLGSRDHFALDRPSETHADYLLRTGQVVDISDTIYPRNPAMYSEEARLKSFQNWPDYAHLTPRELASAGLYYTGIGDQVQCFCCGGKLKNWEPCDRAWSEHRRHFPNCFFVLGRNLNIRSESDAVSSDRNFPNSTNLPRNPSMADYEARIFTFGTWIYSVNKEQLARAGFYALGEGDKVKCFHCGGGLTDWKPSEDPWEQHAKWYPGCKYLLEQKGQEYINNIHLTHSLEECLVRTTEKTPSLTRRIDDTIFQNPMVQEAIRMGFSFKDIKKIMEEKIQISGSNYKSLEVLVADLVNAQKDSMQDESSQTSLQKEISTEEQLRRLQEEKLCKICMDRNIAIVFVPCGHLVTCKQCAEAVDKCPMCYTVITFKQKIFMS

Sequence of Dihydroorotate dehydrogenase (quinone), mitochondrial (Plasmodium falciparum (isolate 3D7)) (Q08210 whole entry, looked up): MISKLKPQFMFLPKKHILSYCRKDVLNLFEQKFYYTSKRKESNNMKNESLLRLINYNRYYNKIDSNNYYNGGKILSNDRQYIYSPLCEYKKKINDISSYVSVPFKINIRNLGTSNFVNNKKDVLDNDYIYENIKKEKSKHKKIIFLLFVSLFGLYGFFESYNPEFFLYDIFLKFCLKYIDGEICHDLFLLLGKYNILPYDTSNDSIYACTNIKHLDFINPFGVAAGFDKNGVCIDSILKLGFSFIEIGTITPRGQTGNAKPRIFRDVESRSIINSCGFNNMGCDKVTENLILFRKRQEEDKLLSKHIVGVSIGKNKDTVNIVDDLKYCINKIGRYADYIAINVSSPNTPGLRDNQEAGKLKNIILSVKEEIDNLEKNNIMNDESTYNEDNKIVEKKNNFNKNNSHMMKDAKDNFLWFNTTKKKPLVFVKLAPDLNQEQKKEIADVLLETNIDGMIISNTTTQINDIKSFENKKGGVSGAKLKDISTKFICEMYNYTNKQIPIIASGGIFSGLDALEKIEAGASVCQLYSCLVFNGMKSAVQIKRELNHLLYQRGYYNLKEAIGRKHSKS

Regarding `CC(C)Cc1ccc(CN2CC[C@@H](NC(=O)Nc3ccccc3)C2)cc1`, the z-score was -4.11 in test [1]; -1.07 in test [2]; -4.91 in test [3]; -3.11 in test [4]; -4.03 in test [5]; -2.75 in [6]. In addition, the z-score in test [7] was 0.465 (inactive); in [8] it was -1.11; in test [9], -3.26; in test [10], -2.79 (inactive); in [11], -5.14; in test [12], -17.3 (active). The z-score is -9.38 (active) in [13]; 0.294 (inactive) in test [15]; -4.95 (inactive) in test [16]; 0.451 (inactive) in test [17]; -0.748 (inactive) in test [18]; -4.87 in test [19]. Moreover, the results for the composite z-score in test [14] and in [20] were 0.545 (inactive) and -0.209, respectively.

`COC(=O)[C@@]1(Cc2ccc(OC)cc2)[C@H]2c3cc(C(=O)N(C)C)n(Cc4ccc(Cl)c(C(F)(F)F)c4)c3C[C@H]2CN1C(=O)c1ccccc1`: the z-score is -0.585 in test [1]; -0.88 in test [2]; -0.585 in test [3]; -1.93 in test [4]; -2.39 in test [5]; 0.765 in [6]. Also, the z-score was -0.938 (inactive) in test [7]; -0.652 in test [8]; -1.69 in test [9]; -1.83 (inactive) in test [10]; -1.21 in test [11]; 1.86 (inactive) in [12]. For the same molecule, the z-score in [13] is -2.74 (inactive); in [15], 0.812 (inactive); in test [16], 0.673 (inactive); in test [17], -0.505 (inactive); in test [18] it was -0.0176 (inactive); in [19] it was -2.7. Moreover, the composite z-score is 0.381 (inactive) in test [14] and 0.216 in test [20].

On to `CC1=C([C@H](O)CCc2ccccc2)[C@H](CO)[C@@H]2C(=O)N(C)C(=O)[C@@H]2C1`, for which the z-score in [1] is 1.18; in test [2] it was -0.371; in [3] it was -0.473; in test [4] it was 0.236; in test [5], -0.245; in test [6] it was -0.622. Moreover, the z-score in [7] is 0.459 (inactive); in test [8], -0.0985; in test [9], -0.279; in test [10], -0.39 (inactive); in test [11] it was -0.0457; in [12], -2.32 (inactive). Moreover, the z-score in test [13] was -0.382 (inactive); in test [15], 0.176 (inactive); in test [16] it was 0.291 (inactive); in [17], 0.15 (inactive); in test [18], 0.181 (inactive); in [19], 0.149. The composite z-score in test [14] was -1.2 (inactive); in test [20], -0.152.

Take `COC(=O)CCCCCCC(=O)Nc1ccc(NC(=O)CCCC[P+](c2ccccc2)(c2ccccc2)c2ccccc2)cc1`: the z-score in test [1] is -0.0008; in test [2], -0.297; in test [3] it was 0.67; in test [4], 0.134; in test [5], -0.268; in [6], 1.58. Moreover, the z-score in [7] was 1.03 (inactive); in test [8], -0.176; in test [9], -1.46; in test [10], 1.1 (inactive); in [11], 1.45; in [12] it was -1.95 (inactive). The z-score in [13] was 0.687 (inactive); in [15], -1.01 (inactive); in [16] it was 1.68 (inactive); in [17] it was -17.1 (active); in test [18] it was -5.78 (inactive); in test [19], 0.347. Also, the composite z-score is -1.77 (inactive) in test [14] and -0.127 in test [20].

Consider `CN1C(=O)C2C=CC(C(O)c3cccc(O)c3)N(Nc3ccccc3)C2C1=O` (stereo not given), for which the z-score in [1] was -0.501; in test [2], -0.58; in [3] it was -0.333; in test [4] it was -1.58; in test [5], -1.67; in test [6], -0.579. Moreover, the z-score in [7] is 0.548 (inactive); in test [8] it was -0.419; in test [9] it was -0.179; in [10] it was 0.0494 (inactive); in [11], 0.0748; in test [12], 0.655 (inactive). Moreover, the z-score in [13] was -0.462 (inactive); in test [15], -0.159 (inactive); in [16], 0.837 (inactive); in [17], -1.32 (inactive); in test [18], -0.17 (inactive); in test [19], -2.48. The composite z-score in [14] was 0.613 (inactive); in test [20], -0.0812.

As for `C=C[C@@H](COC(C)=O)N(C(=O)OC(C)(C)C)S(=O)(=O)c1ccc(Br)cc1`, the z-score in [1] is 1.82; in test [2], 0.104; in [3] it was 0.469; in test [4], 0.867; in test [5], 0.643; in test [6] it was 0.515. Also, the z-score was 0.122 (inactive) in test [7]; -0.212 in [8]; -0.624 in test [9]; -0.586 (inactive) in test [10]; -0.19 in test [11]; -3.49 (inactive) in test [12]. For the same molecule, the z-score in test [13] was -2.19 (inactive); in [15] it was -0.938 (inactive); in [16], 0.317 (inactive); in test [17], -0.0872 (inactive); in test [18], 0.499 (inactive); in test [19] it was -0.288. Also, the values for the composite z-score in test [14] and in [20] were -1.25 (inactive) and 0.0618, respectively.

On to `COc1ccc([Si](C)(C)[C@@H]2[C@@H](CC(=O)N3Cc4ccccc4C[C@H]3CO)O[C@]3(C(=O)N(Cc4cccc(N5C(=O)c6cccc7cccc5c67)c4)c4ccccc43)[C@H]2C)cc1`, for which the z-score in test [1] was -0.419; in test [2], 1.11; in test [3] it was -0.553; in [4], -0.428; in test [5], -1.41; in test [6], -0.715. Also, the z-score is 1.14 (inactive) in test [7]; -0.98 in [8]; -1.36 in test [9]; -1.28 (inactive) in test [10]; -0.468 in test [11]; 0.517 (inactive) in [12]. The z-score was -1.54 (inactive) in [13]; 1.42 (inactive) in test [15]; 0.618 (inactive) in [16]; 0.226 (inactive) in [17]; -0.143 (inactive) in [18]; -0.711 in test [19]. The composite z-score in test [14] is -3.83 (inactive); in test [20], -0.253.

`COC(=O)[C@@]1(Cc2ccc(F)cc2)[C@H]2c3cc(C(=O)N(C)C)n(Cc4cc(F)cc5c4OCOC5)c3C[C@H]2CN1C(=O)c1ccccc1`: the z-score was 0.217 in test [1]; 0.572 in test [2]; 0.607 in [3]; -1.25 in [4]; -1.9 in [5]; 1.76 in test [6]. In addition, the z-score was -0.737 (inactive) in test [7]; -0.74 in [8]; -0.942 in test [9]; -1.8 (inactive) in [10]; -0.933 in test [11]; 0.434 (inactive) in test [12]. Moreover, the z-score is -1.73 (inactive) in test [13]; 0.728 (inactive) in test [15]; -0.341 (inactive) in test [16]; -0.462 (inactive) in [17]; 0.164 (inactive) in [18]; -2.74 in test [19]. Also, the composite z-score in [14] is -0.954 (inactive); in test [20] it was 0.476.

As for `O=C1c2ccccc2[C@](Cc2ccccc2I)(C(=O)NCC(F)(F)F)[C@H](c2ccc(CO)cc2)N1C1CCCCC1`, the z-score in test [1] was 1.77; in [2], 0.515; in test [3], 1.02; in test [4], -1.75; in [5], -3.92; in test [6], 1.3. For the same molecule, the z-score is 0.238 (inactive) in test [7]; -0.434 in test [8]; 0.23 in [9]; -0.0818 (inactive) in test [10]; -0.46 in test [11]; -0.754 (inactive) in [12]. In addition, the z-score in [13] is 0.247 (inactive); in test [15], 0.127 (inactive); in [16] it was 0.234 (inactive); in [17], 0.739 (inactive); in test [18], 0.743 (inactive); in test [19], -0.581. Moreover, the composite z-score is -1.11 (inactive) in test [14] and 0.129 in [20].
